Measurements as given in PubChem BioAssay (NCI).
Compounds without any hit were thinned out: in the full panel of roughly 83,000, 20% have a hit.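 Cell lines were cultured in 96-well plates, exposed to a single compound concentration, and assessed for percent growth 48 hours later.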 The source made the active and inactive calls. How the source made its calls: active means growth percent below 10; inactive means the rest.

How the values were obtained:
Test in all cases: NCI-60 one-dose screen, 48 h (100 = growth as untreated, 0 = no growth, -100 = all killed)
Settings in all cases: 10 µM unless noted
[1] = test system: HT29 colon
[2] = test system: SNB-75 CNS
[3] = test system: SNB-19 CNS
[4] = test system: U251 CNS
[5] = test system: PC-3 prostate
[6] = test system: UACC-62 melanoma
[7] = test system: LOX IMVI melanoma
[8] = test system: SK-MEL-28 melanoma
[9] = test system: SK-MEL-5 melanoma

Measured: growth

CC(C)CC1C(=O)N2CCC[C@H]2C2(O)O[C@](NC(=O)C3C=C4c5cccc6[nH]c(Br)c(c56)C[C@H]4N(C)C3)(C(C)C)C(=O)N12 (some centres undefined)
inactive: [1] 53.2% | [2] 35.5% | [3] 69.9% | [4] 53.4% | [5] 20.4% | [6] 56.4% | [7] 62.5% | [8] 91.3%

CSc1nc(NCCO)c(C#N)c(-c2cccc([N+](=O)[O-])c2)n1
inactive: [1] 112% | [2] 72.8% | [3] 90.7% | [5] 94.7% | [9] 97.2% | [6] 87% | [7] 91.6% | [8] 112%

N#C/C(=C\c1ccc(-c2ccc(Cl)c(Cl)c2)o1)c1nc(-c2ccco2)cs1
inactive: [1] 88% | [2] 70.7% | [3] 100% | [5] 95.8% | [6] 78.3% | [7] 93.9% | [8] 114%

Cc1ncc(C(=O)Nc2ccc(CN3CCN(C)CC3)c(C(F)(F)F)c2)cc1C#Cc1cnc2cccnn12
active: [1] 0.719% | [2] -71.7% | [3] 7.27% | [4] 7.52% | [5] 5.7% | [6] -16.9% | [7] -18.3% | [8] -14.4%

COc1ccc(C(=O)c2sc3nc(C)cc(C)c3c2N)cc1OC
inactive: [1] 88.2% | [2] 84.3% | [3] 79.6% | [4] 66% | [9] 93.4% | [6] 80.8% | [7] 96.5% | [8] 101%

NC(=NC1C2CC3CC(C2)CC1C3)Nc1ccc(I)cc1 (centres undefined)
active: [1] 9.6%
inactive: [2] 57.1% | [4] 50.4% | [5] 36.9% | [7] 61.9%

C=CC(=O)Nc1cccc(-c2nc(SC)nc(Nc3cccc(OC)c3)c2C#N)c1
inactive: [1] 56.9% | [2] 18% | [3] 66.9% | [5] 53.1% | [9] 77% | [6] 78.1% | [7] 72.1% | [8] 87%

Cc1ccc2c(c1)C(=O)/C(=C/c1cccc(OCC(=O)c3ccc(Cl)cc3)c1)CS2
inactive: [1] 87.9% | [2] 87.6% | [3] 93.9% | [4] 89.7% | [9] 85.1% | [6] 76.2% | [7] 75.3% | [8] 123%

O=C1/C(=C/c2ccccc2O)N=C2SCCCN12
inactive: [1] 103% | [2] 70.6% | [3] 90.8% | [4] 98.6% | [5] 88.2% | [7] 96.5%

O=C1/C(=C/c2ccc3c(c2)OCO3)SC(=S)N1CCc1ccc(O)cc1
inactive: [1] 113% | [2] 83.7% | [3] 95.5% | [4] 102% | [9] 98.2% | [6] 88% | [7] 91.3% | [8] 104%

C=C1C(=O)O[C@H]2[C@H]1CC/C(COC(=O)NCc1ccc(OC)c(OC)c1)=C\CC[C@@]1(C)O[C@@H]21
inactive: [1] 28.8% | [3] 87.2% | [4] 86.5% | [5] 78.4% | [7] 69.4%

CC(C)C1=C[C@@]23CC[C@@H]4[C@](C)(CCC[C@@]4(C)C(=O)N4CCCNCC4)[C@H]2C[C@@H]1[C@H]1C(=O)CCC(=O)[C@H]13
inactive: [1] 108% | [2] 63.5% | [3] 99.5% | [5] 93% | [9] 97.7% | [6] 98.2% | [7] 92.1% | [8] 109%

CCOC(=O)n1cc(-c2nonc2-c2cn(C)c3ncccc23)c2cc(F)ccc21
inactive: [1] 83.2% | [2] 64.3% | [3] 91.6% | [9] 81.5% | [6] 62.2% | [7] 83.8% | [8] 102%

COc1cccc(/C=C2\SC(=Nc3ccc(NC(C)=O)cc3)NC2=O)c1OC
inactive: [1] 116% | [2] 67.5% | [3] 97.7% | [4] 93.1% | [9] 96.2% | [6] 98% | [7] 95.7% | [8] 101%

CCCOc1cc2ccccc2cc1C(=O)Nc1nc(N)c2c(ccc3nccc32)[nH]1
active: [1] -63.3% | [2] -90.3% | [3] -76.4% | [5] -27.9% | [6] -81% | [7] -73.7% | [8] -84.9%

CCCCn1c(-c2ccc(C(=O)O/N=C(\N)c3ccc4ccccc4c3)cc2)nc(-c2ccccc2)c1-c1ccccc1
inactive: [1] 74.3% | [4] 73% | [5] 64.8% | [6] 76.2% | [8] 88.5%
active: [7] 3.13%

COC(=O)[C@@H]1CCCN1C(=O)[C@@H]1CCCN1C(=O)[C@H](Cc1ccccc1)NC(=S)Nc1cc(C(F)(F)F)cc(C(F)(F)F)c1
inactive: [1] 74.7% | [2] 73.8% | [9] 86.4% | [6] 85.3% | [7] 88.5% | [8] 85.3%
active: [4] 7.88%

Cc1cc(C)c2nc3nc(C)cc(C)c3c(N)c2c1
active: [7] 7.77%
inactive: [1] 18% | [2] 52.7% | [3] 35.3% | [4] 15.3% | [6] 41.8% | [8] 38.7%

N=C(N)c1ccc(-c2ccc(-c3ccc4ccccc4c3)s2)s1
active: [1] -60.5% | [3] -40.4% | [6] -6.73% | [7] -56.6%
inactive: [2] 89.3% | [9] 84.4% | [8] 92.8%

CCOC(=O)C(C)(C#N)C1C=CCCC1 (centres undefined)
inactive: [1] 94.7% | [2] 78.3% | [4] 106% | [5] 94.2% | [6] 97.7% | [7] 96.1% | [8] 96.2%

COc1cccc(-c2nc3sccn3c2-c2ccnc(NCCNS(=O)(=O)c3ccc(F)cc3)c2)c1
inactive: [1] 24% | [2] 22.9% | [3] 50.5% | [5] 16.3% | [7] 25.1% | [8] 45.2%
active: [9] -53.1% | [6] -9.01%

COc1cc(-c2nc3cc(Cl)c(Cl)cc3[nH]2)ccc1OCC(=O)N=Nc1c(O)[nH]c2ccccc12
active: [1] -23.1% | [3] 0.731% | [4] -92% | [5] -59.3% | [6] -93.9% | [7] -100% | [8] -93.4%

Cn1c(=O)c2c(nc3n(-c4ccc(Cl)cc4Cl)c(Sc4nc(-c5ccccc5)c(C#N)c(=O)[nH]4)cn23)n(C)c1=O
inactive: [1] 57.1% | [3] 24.7% | [5] 75.7% | [9] 90.4% | [6] 63.2% | [7] 33.5% | [8] 87.8%
active: [2] -5.62%

CC1=CC(C)(C)Nc2ccc(Cc3ccc4c(c3)C(C)=CC(C)(C)N4)cc21
inactive: [1] 103% | [2] 86.3% | [3] 93.4% | [4] 93.5% | [9] 92.8% | [6] 84.1% | [7] 88.7% | [8] 104%

CCCCCCCCCCCCC[N+](C)(C)Cc1ccccc1
active: [1] -62.7% | [2] -52.9% | [3] -60.7% | [4] 7.89% | [5] -23.7% | [6] -83.9% | [7] -88.3% | [8] -57%

CCCCn1c(-c2ccc(C(=O)O/N=C(\N)c3ccc4c(c3)OCO4)cc2)nc(-c2ccccc2)c1-c1ccccc1
active: [2] -15.4% | [7] -72.5%
inactive: [1] 19.7% | [3] 58.8% | [4] 45% | [5] 42.5% | [6] 67.9% | [8] 76.9%

Cn1ncc2c(=O)nc3c(-c4ccccc4)n[nH]n3c21
inactive: [1] 103% | [2] 96.3% | [3] 99.1% | [4] 110% | [9] 110% | [6] 96.7% | [7] 115% | [8] 138%

COc1ccc(-n2nc(C)c3c(Nc4ccc(NC(=O)Nc5cc(C(F)(F)F)ccc5F)cc4)ncnc32)cc1
active: [1] 1.92% | [7] -90.5%
inactive: [2] 25.8% | [3] 34.8% | [4] 12.9% | [9] 46% | [6] 19.6% | [8] 48.6%

COc1cc(-c2nc(C(=O)NCC(=O)NO)nn2-c2ccc(Cl)cc2)cc(OC)c1OC
inactive: [1] 96.4% | [2] 87.7% | [3] 100% | [4] 96.1% | [5] 87.9% | [7] 95.9%

OCCNc1nccc(N2CCN(c3ccnc4cc(Cl)ccc34)CC2)n1
inactive: [1] 45.7% | [2] 71.3% | [3] 88.9% | [4] 86% | [5] 72.2% | [6] 71.4% | [8] 94%
